Measurements published in PubChem BioAssay AID1159580 (chemical genetic matrix, 2015).
The campaign covered roughly 5,500 compounds. About 2,000 (36%) were called active. About 18% were inconclusive and are not listed. The list shows a part of the results. Values without a mark were called inactive. Rule as the data show it: active = normalized growth mostly below about 0.91 (no sharp cut-off); inconclusive = no clear call, values can overlap the other calls; inactive = mostly above about 0.92.

Assay: chemical genetic growth profiling, strain panel (AID 1159580);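 also: tested at 20 µM; growth read once vehicle control cultures reached saturation at 30 °C; 1 = growth at the plate median or of vehicle wells; lower values mean less growth of the strain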
Conditions: S. cerevisiae deletion strains, growth OD
[1] = locus YAL040C, strain CLN3, stronger effect = lower value
[2] = locus YCL061C, strain MRC1 (second series), stronger effect = lower value
[3] = locus YDR150W, strain NUM1, stronger effect = lower value
[4] = locus YDR363W, strain ESC2, stronger effect = lower value
[5] = locus YER002W, strain NOP16, stronger effect = lower value
[6] = locus YMR307W, strain GAS1, stronger effect = lower value
[7] = locus YNL153C, strain GIM3, stronger effect = lower value
[8] = locus YNL175C, strain NOP13, stronger effect = lower value
[9] = locus YNL224C, strain SQS1, stronger effect = lower value
[10] = locus YNL322C, strain KRE1, stronger effect = lower value
[11] = locus YOR083W, strain WHI5 (second series), stronger effect = lower value

SMILES: CC(=O)[C@@]12O[C@](C)(c3ccccc3)O[C@@H]1CC1C3CCC4=CC(=O)CC[C@]4(C)C3CC[C@@]12C (stereo partly specified)
- normalized growth (locus YHR030C, strain SLT2, stronger effect = lower value): 1.06
- normalized growth (locus YHR079C, strain IRE1, stronger effect = lower value): 1.03
- normalized growth (locus YJL095W, strain BCK1, stronger effect = lower value): 0.901
- normalized growth (locus YJR066W, strain TOR1, stronger effect = lower value): 1.01
- normalized growth (locus YLR113W, strain HOG1, stronger effect = lower value): 0.897
- normalized growth (locus YNL183C, strain NPR1, stronger effect = lower value): 0.987
- normalized growth (locus YOR231W, strain MKK1, stronger effect = lower value): 1
- normalized growth (locus YPL256C, strain CLN2, stronger effect = lower value): 1.02

SMILES: C[C@]12Cc3cn4c(nc3C=C1CCC1C2CC[C@@]2(C)[C@H]1CC[C@@]2(O)C#N)nc1ccccc14 (stereo partly specified)
- normalized growth [1]: 0.88 (active)
- normalized growth [2]: 0.99
- normalized growth [3]: 1
- normalized growth [4]: 0.975
- normalized growth [5]: 0.264 (active)
- normalized growth (locus YGR229C, strain SMI1, stronger effect = lower value): 0.937
- normalized growth (locus YJR075W, strain HOC1, stronger effect = lower value): 0.963
- normalized growth [6]: 0.936
- normalized growth [7]: 0.63 (active)
- normalized growth [8]: 0.229 (active)
- normalized growth (locus YNL197C, strain WHI3, stronger effect = lower value): 0.911
- normalized growth [9]: 0.799 (active)
- normalized growth [10]: 0.938
- normalized growth [11]: 0.852 (active)
- normalized growth (locus YPL055C, strain LGE1, stronger effect = lower value): 0.966
- normalized growth (locus YPL241C, strain CIN2, stronger effect = lower value): 0.996

SMILES: C[C@]12CCC(=O)C=C1CC[C@@H]1[C@@H]2[C@@H](O)C[C@@]2(C)[C@H]1CC[C@]2(O)C(=O)CO
- normalized growth (locus YAL013W, strain DEP1, stronger effect = lower value): 1
- normalized growth [1]: 0.989
- normalized growth [2]: 1
- normalized growth [3]: 0.993
- normalized growth [4]: 1.02
- normalized growth [5]: 0.986
- normalized growth [6]: 1.01
- normalized growth [7]: 1.01
- normalized growth [8]: 0.99
- normalized growth [9]: 0.995
- normalized growth [10]: 1
- normalized growth [11]: 1.01
